According to PubChem BioAssay (EPA / NIEHS):
Activity calls are given as the source filed them. The calls were made as follows: active = hit-call score of the fitted dose curve at least 0.9, where 1 is the maximum; inactive = score below 0.9.

Tests used:
Settings in all cases: mRNA level, 48 h; actives raise or lower the signal
[1] = read-out: CYP4A11 (gene 1579); test: LTEA_HepaRG_CYP4A11: Life Technologies and Expression Analysis (LTEA) Assay for CYP4A11 using HepaRG (AID 2283486)
Outline: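 Readout is CYP4A11 transcript level by qRT-PCR, normalized to three housekeeping genes and fitted bidirectionally against 0.5% DMSO. Human HepaRG cells were treated 48 h, in duplicate, with an 8-point half-log series topping at 100 uM.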

[2] = read-out: DNA damage-inducible transcript 3 (DDIT3), DDIT3 (gene 1649); test: LTEA_HepaRG_DDIT3: Life Technologies and Expression Analysis (LTEA) Assay for DNA damage-inducible transcript 3 (DDIT3) using HepaRG (AID 2283488)
Outline: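 Eight-point concentration-response (100 uM highest, half-log dilutions) in HepaRG, 48 h, duplicate wells. Endpoint: qRT-PCR mRNA, normalized (ACTB, GAPDH, POLR2A), bidirectional fitting with DMSO as baseline.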

[3] = read-out: Pro-epidermal growth factor (Homo sapiens) (UniProt P01133); test: LTEA_HepaRG_EGF: Life Technologies and Expression Analysis (LTEA) Assay for Epidermal growth factor (EGF) using HepaRG (AID 2283489)
Outline: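 EGF transcript measured by Fluidigm TaqMan qRT-PCR with three housekeeping genes for normalization, 48 h after dosing HepaRG cultures in duplicate (top 100 uM, half-log steps, 0.5% DMSO vehicle). Gain or loss relative to DMSO fitted.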

[4] = read-out: Early growth response protein 1 (EGR1) transcription factor, EGR1 (gene 1958); test: LTEA_HepaRG_EGR1: Life Technologies and Expression Analysis (LTEA) Assay for Early growth response protein 1 (EGR1) transcription factor using HepaRG (AID 2283490)
Outline: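 EGR1 expression change in human HepaRG after 48 h chemical exposure, assessed by housekeeping-normalized qRT-PCR; concentration-response up to 100 uM, fitted in both directions against DMSO controls.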

[5] = read-out: Ezrin (EZR), EZR (gene 7430); test: LTEA_HepaRG_EZR: Life Technologies and Expression Analysis (LTEA) Assay for Ezrin (EZR) using HepaRG (AID 2283491)
Outline: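 EZR transcript levels came from Fluidigm qRT-PCR and were normalized to three housekeeping genes after 48 h chemical exposure of HepaRG cells. Dosing used an 8-point half-log series with a 100 uM top concentration in 0.5% DMSO, tested in duplicate; both directions were fitted versus vehicle.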

[6] = read-out: CYP3A5 (gene 1577); test: LTEA_HepaRG_CYP3A5: Life Technologies and Expression Analysis (LTEA) Assay for CYP3A5 using HepaRG (AID 2283493)
Outline: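 Readout was CYP3A5 mRNA by qRT-PCR. HepaRG cultures were exposed for 48 h in serum-free induction medium to chemicals at up to 100 uM, and responses were fitted in both directions relative to DMSO vehicle.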

[7] = read-out: Fatty Acid-Binding Protein 1 (FABP1), FABP1 (gene 2168); test: LTEA_HepaRG_FABP1: Life Technologies and Expression Analysis (LTEA) Assay for Fatty Acid-Binding Protein 1 (FABP1) using HepaRG (AID 2283494)
Outline: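 Values reflect bidirectional concentration-response fitting of FABP1 mRNA change against 0.5% DMSO controls. Human HepaRG cultures received eight half-log doses (top 100 uM) for 48 h; expression quantified by TaqMan qRT-PCR with housekeeping-gene normalization.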

[8] = read-out: Cytochrome P450 4A22 (Homo sapiens) (UniProt Q5TCH4); test: LTEA_HepaRG_CYP4A22: Life Technologies and Expression Analysis (LTEA) Assay for Cytochrome P450 4A22 (CYP4A22) using HepaRG (AID 2283495)
Outline: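 Gene expression measured by qRT-PCR against three housekeeping genes (ACTB, GAPDH, POLR2A), with gain or loss fitted relative to 0.5% DMSO vehicle. HepaRG cultures received 48 h chemical treatment, top concentration 100 uM, half-log steps, duplicate wells.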

[9] = read-out: Cytochrome P450 7A1 (Homo sapiens) (UniProt P22680); test: LTEA_HepaRG_CYP7A1: Life Technologies and Expression Analysis (LTEA) Assay for Cytochrome P450 7A1 (CYP7A1) using HepaRG (AID 2283496)
Outline: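 Using 0.5% DMSO as vehicle and baseline, chemicals were tested in duplicate over an 8-point range from 100 uM on HepaRG cells for 48 h; qRT-PCR signals were normalised to ACTB, GAPDH and POLR2A.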

[10] = read-out: Glutathione S-Transferase (GSTA2), GSTA2 (gene 2939); test: LTEA_HepaRG_GSTA2: Life Technologies and Expression Analysis (LTEA) Assay for Glutathione S-Transferase (GSTA2) using HepaRG (AID 2283497)
Outline: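 Oxidative-stress marker GSTA2 is quantified by TaqMan qRT-PCR in HepaRG cultures treated 48 h across an eight-point range to 100 uM. Expression is normalized to endogenous controls and compared with 0.5% DMSO vehicle.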

[11] = read-out: Glutamate-cysteine ligase catalytic (GCLC), GCLC (gene 2729); test: LTEA_HepaRG_GCLC: Life Technologies and Expression Analysis (LTEA) Assay for Glutamate-cysteine ligase catalytic (GCLC) using HepaRG (AID 2283498)
Outline: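 Oxidative-stress marker GCLC is measured as mRNA change in human HepaRG liver cells after 48 h chemical treatment in 0.5% DMSO, eight concentrations from 100 uM. Activity is fitted bidirectionally against vehicle.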

[12] = read-out: growth arrest and DNA damage 45 (GADD45G), GADD45G (gene 10912); test: LTEA_HepaRG_GADD45G: Life Technologies and Expression Analysis (LTEA) Assay for growth arrest and DNA damage 45 (GADD45G) using HepaRG (AID 2283499)
Outline: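 GADD45G transcript level by qRT-PCR (housekeeping-normalized: ACTB, GAPDH, POLR2A) after 48 h chemical treatment of a single HepaRG lot in serum-free induction medium; eight-point half-log series up to 100 uM in 0.5% DMSO, duplicates, up- or down-regulation scored.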

[13] = read-out: Glutamate-cysteine ligase regulatory (GCLM), GCLM (gene 2730); test: LTEA_HepaRG_GCLM: Life Technologies and Expression Analysis (LTEA) Assay for Glutamate-cysteine ligase regulatory (GCLM) using HepaRG (AID 2283500)
Outline: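 In this multiplexed HepaRG gene-expression assay, GCLM mRNA change after 48 h treatment (8 concentrations, max 100 uM) was scored against DMSO by bidirectional curve fitting.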

[14] = read-out: Glutathione S-transferase M3 (GSTM3), GSTM3 (gene 2947); test: LTEA_HepaRG_GSTM3: Life Technologies and Expression Analysis (LTEA) Assay for Glutathione S-transferase M3 (GSTM3) using HepaRG (AID 2283501)
Outline: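 GSTM3 transcript levels came from Fluidigm TaqMan qRT-PCR normalized to three housekeeping genes, fitted in both directions against DMSO. HepaRG cultures received chemicals for 48 h in serum-free induction medium (0.5% DMSO), 8 half-log concentrations up to 100 uM, duplicate.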

[15] = read-out: Heat shock 70 kDa protein 1 (HSPA1A), gene 3303; test: LTEA_HepaRG_HSPA1A: Life Technologies and Expression Analysis (LTEA) Assay for Heat shock 70 kDa protein 1 (HSPA1A) using HepaRG (AID 2283502)
Outline: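 An oxidative-stress marker readout: HepaRG cells treated 48 h in duplicate with an eight-point series (highest 100 uM) had HSPA1A mRNA quantified by TaqMan qRT-PCR. Activity was fitted in both directions using 0.5% DMSO as baseline.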

[16] = read-out: Hypoxia-inducible factor 1-alpha (Homo sapiens) (UniProt Q16665); test: LTEA_HepaRG_HIF1A: Life Technologies and Expression Analysis (LTEA) Assay for Hypoxia-inducible factor 1 (HIF1A) Trancription factor using HepaRG (AID 2283503);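 also: HIF1A transcript by TaqMan qRT-PCR normalized to ACTB GAPDH and POLR2A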
Outline: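 Gain- or loss-of-signal HIF1A mRNA changes are fitted against a DMSO baseline. HepaRG cultures receive eight concentrations, highest 100 uM, for 48 h in serum-free induction medium with 0.5% DMSO.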

[17] = read-out: 3-Hydroxy-3-Methylglutaryl-CoA Synthase 2 (HMGCS2), HMGCS2 (gene 3158); test: LTEA_HepaRG_HMGCS2: Life Technologies and Expression Analysis (LTEA) Assay for 3-Hydroxy-3-Methylglutaryl-CoA Synthase 2 (HMGCS2) using HepaRG (AID 2283504)
Outline: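 Readout is HMGCS2 transcript by qRT-PCR, housekeeping-normalised (ACTB/GAPDH/POLR2A) and fitted bidirectionally against 0.5% DMSO. Differentiated HepaRG cells received chemicals 48 h, duplicate wells, eight half-log concentrations topping at 100 uM.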

[18] = read-out: Cytochrome P450 3A4 (Homo sapiens) (UniProt P08684); test: LTEA_HepaRG_CYP3A4: Life Technologies and Expression Analysis (LTEA) Assay for CYP3A4 using HepaRG (AID 2283487)
Outline: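 Differentiated HepaRG cells, plated 48 h, then dosed 48 h in serum-free induction medium with 0.5% DMSO, 8 half-log concentrations up to 100 uM, duplicate. CYP3A4 mRNA by qRT-PCR, normalized to ACTB/GAPDH/POLR2A; bidirectional fit versus DMSO.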

[19] = read-out: Cytochrome P450 3A7 (Homo sapiens) (UniProt P24462); test: LTEA_HepaRG_CYP3A7: Life Technologies and Expression Analysis (LTEA) Assay for CYP3A7 using HepaRG (AID 2283492)
Outline: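 CYP3A7 transcript measured by qRT-PCR (ACTB, GAPDH, POLR2A normalization) after 48 h chemical exposure of HepaRG cells in duplicate. Eight half-log concentrations, maximum 100 uM, 0.5% DMSO vehicle; bidirectional curve fitting against DMSO baseline.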

[20] = read-out: HGF (gene 3082); test: LTEA_HepaRG_HGF: Life Technologies and Expression Analysis (LTEA) Assay for Hepatocyte Growth Facto (HGF) using HepaRG (AID 2283505)
Outline: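 HGF transcript was quantified by TaqMan qRT-PCR against three housekeeping genes after 48 h treatment of HepaRG cells. Exposure ran in duplicate over eight half-log steps topping at 100 uM in 0.5% DMSO vehicle.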

Measured: AC50

Hypoxia-inducible factor 1-alpha (Homo sapiens), sequence (Q16665 whole entry, looked up): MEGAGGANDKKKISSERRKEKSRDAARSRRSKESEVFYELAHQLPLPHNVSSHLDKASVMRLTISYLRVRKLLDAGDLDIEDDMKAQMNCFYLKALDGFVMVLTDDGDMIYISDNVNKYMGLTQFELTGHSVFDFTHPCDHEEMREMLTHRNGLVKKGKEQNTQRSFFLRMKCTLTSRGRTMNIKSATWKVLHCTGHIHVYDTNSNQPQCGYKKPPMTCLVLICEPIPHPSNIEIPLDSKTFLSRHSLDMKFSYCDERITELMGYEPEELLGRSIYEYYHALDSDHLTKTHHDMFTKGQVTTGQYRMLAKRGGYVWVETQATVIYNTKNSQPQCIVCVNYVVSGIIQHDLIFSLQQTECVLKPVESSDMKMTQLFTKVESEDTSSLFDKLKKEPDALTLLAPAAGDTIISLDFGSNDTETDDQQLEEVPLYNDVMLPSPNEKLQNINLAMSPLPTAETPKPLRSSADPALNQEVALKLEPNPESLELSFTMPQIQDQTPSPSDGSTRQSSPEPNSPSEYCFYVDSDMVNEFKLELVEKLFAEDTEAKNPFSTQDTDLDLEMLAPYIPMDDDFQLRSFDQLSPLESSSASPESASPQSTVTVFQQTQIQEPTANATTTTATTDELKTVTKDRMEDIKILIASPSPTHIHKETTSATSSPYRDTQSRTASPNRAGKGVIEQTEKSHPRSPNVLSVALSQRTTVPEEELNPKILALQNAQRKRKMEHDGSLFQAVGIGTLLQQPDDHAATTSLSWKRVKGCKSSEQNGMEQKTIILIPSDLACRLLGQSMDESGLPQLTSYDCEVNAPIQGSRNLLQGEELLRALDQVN
Cytochrome P450 3A7 (Homo sapiens), sequence (P24462 whole entry, looked up): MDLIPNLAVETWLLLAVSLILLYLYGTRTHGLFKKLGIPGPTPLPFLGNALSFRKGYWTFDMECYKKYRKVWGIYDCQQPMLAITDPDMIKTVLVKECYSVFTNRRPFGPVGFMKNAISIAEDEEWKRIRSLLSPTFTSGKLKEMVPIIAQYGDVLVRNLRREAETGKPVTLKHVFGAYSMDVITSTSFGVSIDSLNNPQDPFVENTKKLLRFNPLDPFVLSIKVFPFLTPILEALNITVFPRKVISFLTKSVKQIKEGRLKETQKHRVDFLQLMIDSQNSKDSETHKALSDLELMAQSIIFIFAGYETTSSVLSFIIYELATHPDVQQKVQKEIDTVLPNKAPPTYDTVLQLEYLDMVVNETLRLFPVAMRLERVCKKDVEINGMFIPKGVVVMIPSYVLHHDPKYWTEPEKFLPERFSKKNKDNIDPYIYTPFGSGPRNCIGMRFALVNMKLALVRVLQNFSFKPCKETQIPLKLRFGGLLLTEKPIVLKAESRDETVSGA
Cytochrome P450 3A4 (Homo sapiens), sequence (P08684 whole entry, looked up): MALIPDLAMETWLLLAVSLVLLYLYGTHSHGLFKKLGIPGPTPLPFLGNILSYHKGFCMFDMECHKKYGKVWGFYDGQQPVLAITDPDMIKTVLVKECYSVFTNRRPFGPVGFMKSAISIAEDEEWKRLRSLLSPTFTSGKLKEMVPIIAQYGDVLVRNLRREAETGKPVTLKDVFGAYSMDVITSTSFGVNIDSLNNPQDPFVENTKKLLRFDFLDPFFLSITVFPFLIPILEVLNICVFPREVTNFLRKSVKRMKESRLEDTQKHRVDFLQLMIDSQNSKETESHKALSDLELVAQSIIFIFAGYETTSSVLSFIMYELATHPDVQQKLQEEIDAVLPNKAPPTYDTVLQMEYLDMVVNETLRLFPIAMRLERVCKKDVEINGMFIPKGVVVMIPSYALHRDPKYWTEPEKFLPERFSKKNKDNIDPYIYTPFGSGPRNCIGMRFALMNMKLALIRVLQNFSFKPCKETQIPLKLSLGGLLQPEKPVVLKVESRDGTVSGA

CCCCOCCOCCOCc1cc2c(cc1CCC)OCO2
active: [12] 4.83 µM | [15] 7.35 µM
not listed: [18] | [19] | [20]
inactive: all other assays above

CCCN(CCC)C(=O)SCC
inactive: all assays above

CCOC(=O)COc1cc(-n2ncc(C(F)(F)F)c(C)c2=O)c(F)cc1Cl
active: [18] 50 µM | [19] 28.9 µM
inactive: all other assays above
